Eight compounds from PubChem BioAssay (NCI) can be followed below.

This is part of a sample that, as a whole, favours compounds with a hit. Of some 83,000 tested, about 20% had one in any assay.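 Interpretation: 100, growth as untreated; towards 0, rising growth inhibition; 0, no net growth; 0 to -100, cell death. Compounds scoring below 10 were considered active.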 Unmarked numbers belong to inactive results. Calls of active or inactive are those of the source.

Some test systems named below: NCI-H23 lung; NCI-H226 lung; NCI-H322M lung; HOP-62 NSCLC; NCI-H460 lung; HOP-92 NSCLC; NCI-H522 lung; A549/ATCC NSCLC; 786-0 renal; COLO 205 colon; DU-145 prostate; K-562 leukemia; MALME-3M melanoma; MDA-MB-231 breast; RXF 393 renal; SF-268 CNS; SF-295 CNS; SF-539 CNS; UACC-257 melanoma; M14 melanoma.
What all share (assay): NCI-60 one-dose screen, 48 h (100 = growth as untreated, 0 = no growth, -100 = all killed)
Settings in all cases: 10 µM unless noted

Take `Oc1cccc(-c2nc(-c3n[nH]c(=S)n3-c3ccccc3)cc3c2[nH]c2ccccc23)c1`: the growth is 43.3% with NCI-H23 lung; 52.6% in the test on NCI-H226 lung; 13.7% in the test with NCI-H322M lung; 28.4% in the test with HOP-62 NSCLC; 8.82% (active) with NCI-H460 lung; 63.3% in the test with HOP-92 NSCLC. Also, the growth is -28.3% (active) with NCI-H522 lung; 48.3% in the test on A549/ATCC NSCLC; 18.4% in the test with 786-0 renal; 68% with COLO 205 colon; 27.7% with DU-145 prostate; 11.1% with K-562 leukemia. Besides, the growth with MALME-3M melanoma is 44.4%; in the test on MDA-MB-231 breast it was 45.7%; with RXF 393 renal it was -15.7% (active); with SF-268 CNS, 28.6%; with SF-295 CNS, 3.87% (active); in the test with SF-539 CNS it was -15.2% (active). Also, the growth with UACC-257 melanoma is 66.7%; with M14 melanoma, 24.6%.
As for `COC12C=C/C(=C(/C(=O)OCc3ccccn3)C(=O)CCCCCCCCC3(OC)C=C/C(=C(/C(=O)OCc4ccccn4)C(=O)CCCCCCCC1)O3)O2`, the growth with NCI-H23 lung is -37.4% (active); in the test with NCI-H226 lung it was -69.4% (active); in the test on NCI-H322M lung, -60% (active); with HOP-62 NSCLC it was 20%; in the test on NCI-H460 lung, -15.5% (active); in the test with HOP-92 NSCLC, -59% (active). The growth in the test with NCI-H522 lung is -12.9% (active); in the test on A549/ATCC NSCLC, 9.81% (active); in the test with 786-0 renal, -72.5% (active); in the test with COLO 205 colon, -15.6% (active); in the test on DU-145 prostate it was -24.5% (active); with K-562 leukemia, -0.106% (active). For the same compound, the growth in the test with MALME-3M melanoma was -60.1% (active); with MDA-MB-231 breast, 7.85% (active); in the test with RXF 393 renal, -82.5% (active); in the test with SF-268 CNS, -8.87% (active); with SF-295 CNS, -25.7% (active); in the test on SF-539 CNS, -28.3% (active). Further, the growth in the test with UACC-257 melanoma was 11%; in the test with M14 melanoma it was -23.3% (active).
As to `CN1CCN(c2ccc(Nc3ncc4[nH]c(=O)n(Cc5ccccc5N)c4n3)cc2)CC1`, the growth in the test with NCI-H23 lung is 97.5%; with NCI-H226 lung, 80.3%; in the test with NCI-H322M lung, 100%; in the test on HOP-62 NSCLC, 77.8%; in the test on NCI-H460 lung, 102%; with HOP-92 NSCLC, 85.5%. For the same compound, the growth with NCI-H522 lung was 77.1%; in the test with A549/ATCC NSCLC, 97.5%; with 786-0 renal, 84.1%; in the test on COLO 205 colon it was 107%; in the test on DU-145 prostate, 103%; with K-562 leukemia, 69.8%. The growth with MALME-3M melanoma is 83.9%; in the test with MDA-MB-231 breast it was 83.8%; with RXF 393 renal, 83.8%; with SF-268 CNS, 72.8%; with SF-295 CNS it was 98.2%; in the test on SF-539 CNS it was 80.9%. Also, the growth is 112% in the test with UACC-257 melanoma and 95.9% with M14 melanoma.
For `C#CCOc1cc(/C=N/Nc2nc(-c3ccc(OC)cc3)cs2)ccc1O`, the growth was 58.8% with NCI-H23 lung; 89.6% in the test with NCI-H226 lung; 92.4% in the test with NCI-H322M lung; 97% in the test on HOP-62 NSCLC; 88.4% in the test with NCI-H460 lung; 86.3% with HOP-92 NSCLC. Moreover, the growth in the test on NCI-H522 lung was 76.1%; with A549/ATCC NSCLC, 74.2%; in the test on 786-0 renal, 92.6%; in the test with COLO 205 colon it was 103%; with DU-145 prostate, 95.7%; in the test on K-562 leukemia, 59.1%. Moreover, the growth was 86.1% with MALME-3M melanoma; 96.5% in the test on MDA-MB-231 breast; 107% with RXF 393 renal; 94.3% in the test with SF-268 CNS; 84.1% in the test on SF-295 CNS; 93% in the test with SF-539 CNS. In addition, the growth with UACC-257 melanoma was 93.2%; in the test with M14 melanoma, 94.2%.
In the case of `COc1cccc2cc(N(C)c3nc(C)nc4c3CCC4)ccc12`, the growth in the test on NCI-H23 lung is 22.4%; in the test on NCI-H226 lung, 25.8%; in the test with NCI-H322M lung, 59.1%; in the test with HOP-62 NSCLC, 14.7%; in the test with NCI-H460 lung, 6.85% (active); with HOP-92 NSCLC it was 0.483% (active). Also, the growth with NCI-H522 lung is -16.9% (active); in the test on A549/ATCC NSCLC it was 14.8%; with 786-0 renal it was 3.77% (active); with COLO 205 colon, -66.4% (active); in the test on DU-145 prostate it was 5.3% (active); with K-562 leukemia, 10.4%. Also, the growth in the test on MALME-3M melanoma was 57.4%; in the test with MDA-MB-231 breast it was 24.8%; in the test with RXF 393 renal it was 44%; with SF-268 CNS, 25.9%; with SF-295 CNS it was 15.3%; with SF-539 CNS, -0.597% (active). Further, the growth was 59.1% with UACC-257 melanoma and 6.91% (active) in the test with M14 melanoma.
For `CN1CCN(Cc2ccc(NC(=O)c3cncc(C#Cc4c(N)ncc5cc(F)ccc45)c3)cc2C(F)(F)F)CC1`, the growth in the test with NCI-H23 lung is -39.5% (active); in the test on NCI-H226 lung, 22.2%; in the test with NCI-H322M lung it was 40.5%; in the test on HOP-62 NSCLC, 45.1%; in the test with NCI-H460 lung, -19.8% (active); with HOP-92 NSCLC, -14.2% (active). Further, the growth was 34.4% with NCI-H522 lung; 45% with A549/ATCC NSCLC; -94% (active) with 786-0 renal; -20.5% (active) with COLO 205 colon; -88% (active) in the test on DU-145 prostate; -50% (active) in the test on K-562 leukemia. The growth in the test with MALME-3M melanoma was -75.3% (active); in the test with MDA-MB-231 breast, -90.4% (active); in the test with RXF 393 renal it was -59.9% (active); in the test on SF-268 CNS it was 38.6%; with SF-295 CNS it was 59.5%; with SF-539 CNS it was 9.53% (active). The growth in the test with UACC-257 melanoma was 41.5%; in the test with M14 melanoma it was -75.8% (active).
As for `CC(C)n1cc(C2=C(c3cccc4ccccc34)C(=O)NC2=O)c2cc(Br)ccc21`, the growth in the test with NCI-H23 lung is 49%; in the test on NCI-H226 lung it was 37.8%; in the test with NCI-H322M lung it was 87.5%; in the test with HOP-62 NSCLC it was 78.5%; in the test on NCI-H460 lung, 67.5%; in the test on HOP-92 NSCLC, 158%. For the same compound, the growth in the test with NCI-H522 lung was 79.9%; with A549/ATCC NSCLC, 60.5%; in the test on 786-0 renal, 54.9%; in the test with COLO 205 colon, 62.2%; in the test on DU-145 prostate, 71%; with K-562 leukemia, 34.8%. Further, the growth in the test on MALME-3M melanoma was 122%; in the test on MDA-MB-231 breast, 91.2%; in the test on RXF 393 renal, 24.4%; in the test on SF-268 CNS, 67.5%; in the test on SF-295 CNS, 63.9%; with SF-539 CNS it was 60.9%. The growth is 111% in the test with UACC-257 melanoma and 76.1% in the test on M14 melanoma.
As to `CCOC(=O)/C(=C/c1ccc([N+](=O)[O-])cc1)C(=O)c1ccccc1`, the growth with NCI-H23 lung was 48%; in the test with NCI-H226 lung, 21.3%; in the test with NCI-H322M lung, 73.5%; in the test with HOP-62 NSCLC, 76.5%; in the test with NCI-H460 lung it was 55.2%; with HOP-92 NSCLC it was 32.4%. In addition, the growth in the test on NCI-H522 lung is -24.7% (active); with A549/ATCC NSCLC, 71.5%; in the test on 786-0 renal, 17.2%; in the test on COLO 205 colon, 4.21% (active); in the test on DU-145 prostate, 65.3%; in the test with K-562 leukemia, 4.82% (active). In addition, the growth with MALME-3M melanoma is 32.4%; in the test on MDA-MB-231 breast, 20.1%; in the test on RXF 393 renal, -11.1% (active); with SF-268 CNS, 24.5%; in the test on SF-295 CNS it was 81.6%; in the test with SF-539 CNS, -24.9% (active). In addition, the growth in the test with UACC-257 melanoma was 45.4%; in the test on M14 melanoma, 32.4%.
